Source: PubChem BioAssay (NCI)
This is part of a sample that, as a whole, favours compounds with a hit. Of some 79,000 tested, about 15% had one in any assay. Activity calls are given as the source filed them. Cut-off read from the data, not from the text of the source: active = growth inhibition above about 70%; inactive = the rest.

Assays:
[1] = NCI Yeast Anticancer Drug Screen. Data for the rad52 strain (AID 147);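 note: 0% = growth of vehicle-treated control cultures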; conditions: S. cerevisiae rad52 mutant growth inhibition, active compounds read high
In short: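 Vehicle-treated cultures served as the reference for growth inhibition of compound-exposed yeast bearing a DNA repair mutation.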

[2] = NCI Yeast Anticancer Drug Screen. Data for the wt1 strain (AID 149);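 note: 0% = growth of vehicle-treated wt1 cultures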; conditions: S. cerevisiae wt1 strain (SPY 50644) growth inhibition, active compounds read high
In short: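 wt1 yeast, compound-treated; % growth inhibition vs vehicle control.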

[3] = NCI Yeast Anticancer Drug Screen. Data for the rad50EPP+ strain (AID 151);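 note: 0% = growth of vehicle-treated control cultures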; conditions: S. cerevisiae rad50 mutant strain, active compounds read high
In short: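 In this screen, rad50EPP+ yeast were exposed to compounds. Growth inhibition was scored against vehicle-treated controls.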

[4] = NCI Yeast Anticancer Drug Screen. Data for the mgt1 strain (AID 153); conditions: S. cerevisiae mgt1 mutant growth inhibition, active compounds read high
In short: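 mgt1 strain exposed; growth vs vehicle control recorded as inhibition.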

[5] = NCI Yeast Anticancer Drug Screen. Data for the mec2-1 strain (AID 157); conditions: S. cerevisiae mec2-1 strain, active compounds read high
In short: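 Vehicle-treated cultures served as reference for growth inhibition of compound-exposed mec2-1 yeast.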

[6] = NCI Yeast Anticancer Drug Screen. Data for the rad14 strain (AID 159);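 note: 0% = growth of vehicle-treated control cultures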; conditions: S. cerevisiae rad14 strain growth inhibition, active compounds read high
In short: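 Test compounds were applied to a repair-deficient yeast strain. Its growth was then compared with that of cultures given vehicle alone, and inhibition was expressed relative to those controls.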

[7] = NCI Yeast Anticancer Drug Screen. Data for the sgs1 mgt1 strain (AID 161);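 note: 0% = growth of cultures given vehicle only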; conditions: S. cerevisiae sgs1 mgt1 strain, active compounds read high
In short: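 Mutant yeast exposed to compound; growth scored against vehicle-only wells.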

[8] = NCI Yeast Anticancer Drug Screen. Data for the cln2 rad14 strain (AID 165);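 note: 0% = growth equal to vehicle treated cultures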; conditions: S. cerevisiae cln2 rad14 strain, active compounds read high
In short: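 Each compound was tested on cln2 rad14 yeast. Inhibition of growth was calculated against vehicle-exposed controls.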

[9] = NCI Yeast Anticancer Drug Screen. Data for the bub3 strain (AID 167); conditions: S. cerevisiae bub3 mutant strain, active compounds read high
In short: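 Yeast carrying a defined mutation is treated with each compound, and growth is compared with that of vehicle-exposed cells to give inhibition.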

[10] = NCI Yeast Anticancer Drug Screen. Data for the wt2 strain (AID 169);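 note: 0% = growth of vehicle-treated yeast cultures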; conditions: S. cerevisiae wt2 strain growth inhibition, active compounds read high
In short: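 Inhibition of yeast growth was determined after compound treatment, normalised to controls receiving only vehicle.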

[11] = NCI Yeast Anticancer Drug Screen. Data for the mlh1 strain (AID 171);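 note: 0% = growth of vehicle-treated control cultures of the same strain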; conditions: S. cerevisiae mlh1 strain growth inhibition, active compounds read high
In short: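 Vehicle-normalised growth inhibition of a repair- or checkpoint-altered yeast strain following compound treatment.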

[12] = NCI Yeast Anticancer Drug Screen. Data for the sgs1 strain (AID 173);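 note: 0% = growth of vehicle-only control cultures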; conditions: S. cerevisiae sgs1 mutant, active compounds read high
In short: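 Screen format: yeast with repair or checkpoint alterations, compound exposure, growth read relative to vehicle.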

[13] = NCI Yeast Anticancer Drug Screen. Data for the mlh1 rad18 strain (AID 175); conditions: S. cerevisiae mlh1 rad18 strain growth inhibition, active compounds read high
In short: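 Vehicle-treated cultures served as the reference for growth inhibition in a yeast strain carrying DNA damage repair alterations exposed to each compound.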

[14] = NCI Yeast Anticancer Drug Screen. Data for the rad18 strain (AID 177); conditions: S. cerevisiae rad18 mutant growth inhibition, active compounds read high
In short: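 Test articles were incubated with altered yeast defective in DNA damage repair. Results are given as inhibition of growth versus vehicle.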

[15] = NCI Yeast Anticancer Drug Screen. Data for the rad50 strain (AID 155);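 note: 0% = growth of vehicle-only cultures of the same strain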; conditions: S. cerevisiae rad50 strain growth inhibition, active compounds read high
In short: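 Genetically altered yeast (DNA repair pathway); compound treatment; growth inhibition vs vehicle ctrl.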

[16] = NCI Yeast Anticancer Drug Screen. Data for the CLN2oe strain (AID 163);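 note: 0% = growth of vehicle-only control cultures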; conditions: S. cerevisiae CLN2oe strain, active compounds read high
In short: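 Inhibition relative to vehicle-treated yeast is reported. Cells: strain with genetic alteration in cell-cycle control, grown with compound.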

[17] = at 5.0 µM (retest, dose inferred, filed as 0.5)
[18] = at 50.0 µM (retest, dose inferred, filed as 5.0)

Measured: growth inhibition

S=c1[nH]c2c(Cl)c(Cl)c(Cl)c(Cl)c2[nH]1
active: [1]; at 33.0 µM 97% | [1]; at 100.0 µM 94% | [2]; at 33.0 µM 98% | [2]; at 100.0 µM 96% | [3]; at 11.0 µM 81% | [3]; at 33.0 µM 96% | [3]; at 100.0 µM 95% | [4]; at 11.0 µM 78% | [4]; at 33.0 µM 99% | [4]; at 100.0 µM 93% | [5]; at 33.0 µM 98% | [5]; [18] 98% | [5]; at 50.0 µM 91% | [5]; at 100.0 µM 96% | [6]; at 33.0 µM 99% | [6]; at 100.0 µM 96% | [7]; [18] 97% | [8]; [18] 95% | [9]; at 33.0 µM 98% | [9]; [18] 95% | [9]; at 100.0 µM 95% | [10]; at 33.0 µM 96% | [10]; at 100.0 µM 96% | [11]; at 11.0 µM 75% | [11]; at 33.0 µM 98% | [11]; at 100.0 µM 94% | [12]; at 33.0 µM 97% | [12]; at 100.0 µM 96% | [13]; [18] 95% | [13]; at 50.0 µM 90.5% | [14]; at 33.0 µM 97% | [14]; at 100.0 µM 95%
inactive: [1]; at 1.2 µM 13% | [1]; at 3.7 µM 6% | [1]; at 11.0 µM 45% | [2]; at 1.2 µM 16% | [2]; at 3.7 µM -4% | [2]; at 11.0 µM 33% | [3]; at 1.2 µM 13% | [3]; at 3.7 µM 20% | [4]; at 1.2 µM 9% | [4]; at 3.7 µM 15% | [5]; at 1.2 µM -28% | [5]; at 3.7 µM -11% | [5]; [17] 44% | [5]; at 11.0 µM 48% | [6]; at 1.2 µM -11% | [6]; at 3.7 µM 4% | [6]; at 11.0 µM 50% | [7]; [17] -10% | [8]; [17] 61% | [9]; at 1.2 µM -5% | [9]; at 3.7 µM 4% | [9]; [17] 44% | [9]; at 11.0 µM 66% | [10]; at 1.2 µM -12% | [10]; at 3.7 µM -3% | [10]; at 11.0 µM 24% | [11]; at 1.2 µM 2% | [11]; at 3.7 µM 22% | [12]; at 1.2 µM -3% | [12]; at 3.7 µM 10% | [12]; at 11.0 µM 54% | [13]; [17] 26% | [14]; at 1.2 µM 5% | [14]; at 3.7 µM 12% | [14]; at 11.0 µM 42%

NNC(=S)Nc1cccc2ccccc12
active: [5]; [18] 78%
inactive: [1]; at 1.2 µM -10% | [1]; at 3.7 µM -35% | [1]; at 11.0 µM -29% | [1]; at 33.0 µM 8% | [1]; at 100.0 µM 20% | [2]; at 1.2 µM -21% | [2]; at 3.7 µM -17% | [2]; at 11.0 µM -24% | [2]; at 33.0 µM -7% | [2]; at 100.0 µM 7% | [3]; at 1.2 µM -48% | [3]; at 3.7 µM -52% | [3]; at 11.0 µM -54% | [3]; at 33.0 µM -45% | [3]; at 100.0 µM 4% | [4]; at 1.2 µM -16% | [4]; at 3.7 µM -45% | [4]; at 11.0 µM -23% | [4]; at 33.0 µM -7% | [4]; at 100.0 µM 60% | [15]; at 1.2 µM -31% | [15]; at 3.7 µM -26% | [15]; [17] 45% | [15]; at 11.0 µM -31% | [15]; at 33.0 µM -6% | [15]; [18] 35% | [15]; at 50.0 µM 23.6% | [15]; at 100.0 µM 43% | [5]; at 1.2 µM -16% | [5]; at 3.7 µM -41% | [5]; [17] 60% | [5]; at 11.0 µM -20% | [5]; at 33.0 µM -9% | [5]; at 50.0 µM 23.8% | [5]; at 100.0 µM 12% | [6]; at 1.2 µM -14% | [6]; at 3.7 µM -33% | [6]; at 11.0 µM -50% | [6]; at 33.0 µM -32% | [6]; at 100.0 µM 28% | [7]; [17] -11% | [7]; [18] 54% | [16]; at 1.2 µM 5% | [16]; at 3.7 µM -3% | [16]; at 11.0 µM 2% | [16]; at 33.0 µM 3% | [16]; at 100.0 µM 27% | [8]; [17] 31% | [8]; [18] 67% | [9]; at 1.2 µM -6% | [9]; at 3.7 µM -9% | [9]; [17] 36% | [9]; at 11.0 µM -15% | [9]; at 33.0 µM 13% | [9]; [18] 59% | [9]; at 100.0 µM 55% | [10]; at 1.2 µM -40% | [10]; at 3.7 µM -36% | [10]; at 11.0 µM -33% | [10]; at 33.0 µM -16% | [10]; at 100.0 µM 17% | [11]; at 1.2 µM -37% | [11]; at 3.7 µM -38% | [11]; at 11.0 µM -29% | [11]; at 33.0 µM -13% | [11]; at 100.0 µM 48% | [12]; at 1.2 µM -14% | [12]; at 3.7 µM -33% | [12]; at 11.0 µM -19% | [12]; at 33.0 µM -8% | [12]; at 100.0 µM 37% | [13]; [17] 40% | [13]; [18] 62% | [13]; at 50.0 µM 49.2% | [14]; at 1.2 µM -32% | [14]; at 3.7 µM -39% | [14]; at 11.0 µM -21% | [14]; at 33.0 µM 2% | [14]; at 100.0 µM 18%

O=c1[nH]c2ccccc2c2nc3ccccc3n12
inactive: [1]; at 1.2 µM -43% | [1]; at 3.7 µM -34% | [1]; at 11.0 µM 8% | [2]; at 1.2 µM -39% | [2]; at 3.7 µM -44% | [2]; at 11.0 µM -8% | [2]; at 33.0 µM 3% | [2]; at 100.0 µM -17% | [3]; at 1.2 µM 10% | [3]; at 3.7 µM 16% | [3]; at 11.0 µM 48% | [4]; at 1.2 µM -34% | [4]; at 3.7 µM -14% | [4]; at 11.0 µM 26% | [4]; at 33.0 µM 40% | [4]; at 100.0 µM 8% | [15]; at 1.2 µM -17% | [15]; at 3.7 µM -6% | [15]; [17] 51% | [15]; at 50.0 µM 15.6% | [5]; at 1.2 µM -48% | [5]; at 3.7 µM -50%
active: [1]; at 33.0 µM 72% | [1]; at 100.0 µM 70% | [3]; at 33.0 µM 90% | [3]; at 100.0 µM 92% | [15]; at 11.0 µM 77% | [15]; at 33.0 µM 78% | [15]; [18] 94% | [15]; at 100.0 µM 88%
